# Reference: PubChem BioAssay AID651673 (Broad Institute, 2012)
# Some of the results follow. The source made the active and inactive calls.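 Rule for the calls: active = signal drop giving an AC50 within twice the top valid tested concentration of each sample (actives reach about 35 µM in these data); inactive = activity opposite to expected, plus the rest.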
# Assay: DNA binding of candidate compounds, dose response, artefact control for RAD54 inhibitor project, biochemical, fluorescence polarization, cherry-pick (AID 651673);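 note: polarization loss reports compound binding to salmon sperm DNA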
smiles,measurement,value
CN1CCN(c2cc(N3CCNCC3)ccc2[N+](=O)[O-])CC1,outcome,inactive
